The supplement of paper PMC8253809
Values joined by “and” are separate entries in the source; they are usually repeats but may differ in a detail not shown here. Equal values may be shown once.

tested on: DIPGX7 (H3.3 K27M diffuse intrinsic pontine glioma line); test: growth inhibition (% activity, log2 RLU normalised to DMSO / staurosporine); higher = more growth inhibition; settings: 33 µM
Procedure, shortened: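 In triplicate, pHGG cell lines and H9-derived neural stem cells were treated for 7 days at 37 °C, 5% CO2 with approved drugs at a single final concentration of about 33 μM, added by pin tool. CellTiter-Glo luminescence, after log2 transformation, was normalised on each plate to % activity between solvent and positive control wells. Growth inhibition is reported as the median across replicates.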

Point of comparison: `CN1CCC(=C2c3ccccc3C=Cc3ccccc32)CC1`, growth inhibition -0.277%. Against it:
- CCN[C@H]1CN(CCCOC)S(=O)(=O)c2sc(S(N)(=O)=O)cc21 — higher, 1.84%
- C=C1CCC(O)CC1=CC=C1CCCC2(C)C1CCC2C(C)CCCC(C)(C)O (centres undefined) — higher, 3.34%
- O=c1c(-c2ccc(O)cc2)coc2cc(O)ccc12 — higher, -0.191%
- Cn1c(CNc2ccc(C(=N)N)cc2)nc2cc(C(=O)N(CCC(=O)O)c3ccccn3)ccc21 — higher, 1.05%
- CC(C)C[C@H](NC(=O)[C@H](CCc1ccccc1)NC(=O)CN1CCOCC1)C(=O)N[C@@H](Cc1ccccc1)C(=O)N[C@@H](CC(C)C)C(=O)[C@@]1(C)CO1 — higher, 55.8%
- C[N+](C)(C)CCCCCC[N+](C)(C)C — higher, 0.491%
- COc1cc(/C=C/C(=O)N2CCN(CC(=O)N3CCCC3)CC2)cc(OC)c1OC — higher, -0.108%
- O=C(CCCN1CC=C(n2c(=O)[nH]c3ccccc32)CC1)c1ccc(F)cc1 — higher, 1.35%
- Cc1nnc(C(C)C)n1C1C[C@H]2CC[C@@H](C1)N2CC[C@H](NC(=O)C1CCC(F)(F)CC1)c1ccccc1 (stereo in doubt) — higher, 6.87%
- CCCCC(=O)N(Cc1ccc(-c2ccccc2-c2nnn[nH]2)cc1)[C@H](C(=O)O)C(C)C — lower, -0.538%
- CCN(CC)C(=O)/C(C#N)=C/c1cc(O)c(O)c([N+](=O)[O-])c1 — lower, -1.51%
- CCCCC(=O)O[C@]1(C(=O)CO)[C@@H](C)C[C@H]2[C@@H]3CCC4=CC(=O)C=C[C@]4(C)[C@@]3(F)[C@@H](O)C[C@@]21C — higher, 0.933%

For `CC(C)Cc1ccc(C(C)C(=O)O)cc1` (centres undefined), the growth inhibition was 2.15% and 0.0236%.
